From PubChem BioAssay (NCATS)
Inconclusive results are not listed. Entries that show only a call come without a potency. Activity calls are given as the source filed them. Calls follow the shape of the dose curve; as a rule, active = well fitted inhibition curve with a large enough effect; inconclusive = small, poorly fitted or top-dose-only effect; inactive = no such curve, though single readings can be large or run the other way.

test system: Zika virus NS2B-NS3 protease (unlinked complex); experiment: Primary screen GU Rhodamine qHTS for Zika virus inhibitors: Unlinked NS2B-NS3 protease assay (AID 1347159); details: Recombinant ZIKV NS2B-NS3 protease, Rhodamine110 substrate fluorescence; series mostly up to 107 µM; also: nearly all actives have a fitted effect of over 60% in size
How it was run: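 Percent inhibition derives from the 15-min fluorescence change (ex 480, em 540 nm), normalized to no-enzyme and no-inhibitor wells. Reactions contained 25 nM NS2B-NS3 complex and 1.5 microM substrate in 10 mM Tris-HCl pH 8.0.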
Potency is read from the fitted curve at half-maximal effect.

SMILES | Potency | activity change, negative = inhibition
CCC(C)C(N)C(=O)NCCN1CCOCC1 (stereo not drawn) | inactive | –
NC[C@H]1CCC[C@@H](CNC(=O)[C@@H](Cc2c[nH]c3ccccc23)NC(=O)N2CCC3(C=Cc4ccccc43)CC2)C1 | inactive | –
Nc1nc(COC(=O)c2ccc([N+](=O)[O-])cc2)nc(Nc2ccccc2)n1 | inactive | –
CC1=CCC[C@@H]2[C@@](C)(CCc3ccoc3)[C@H](C(=O)O)CC[C@@]12C | 31.6 µM (active) | –
COC(=O)[C@]1(C)CCC[C@@]2(C)C(=O)CC[C@H]3C(=O)C=C(CC[C@@H]21)C3O (stereo partly drawn) | inactive | –
CN1CCN(c2nc(-c3ccc(C(=O)NC4(C(=O)NCC#N)CCCCC4)cc3)cs2)CC1 | inactive | –
CC1OC(OC2C(OC3C(O[C@H]4CC[C@@]5(C)C(CC[C@]6(C)C5CC=C5C7CC(C)(C)CC(O)[C@]7(C)CC[C@]56C)C4(C)C)OC(C(=O)O)C(O)C3O)OCC(O)C2O)C(O)C(O)C1O (stereo partly drawn) | 7.94 µM (active) | –
COC(=O)C1=COC(OC2OC(CO)C(O)C(O)C2O)C2C(C)CC(=O)C12O (stereo not drawn) | inactive | –
CC1CC=C2C1CC1(O)C(=O)CC2(C)C1(C)CO (stereo not drawn) | 35.5 µM (active) | –
CC1=C2C3OC(=O)C(C)C3(O)CCC2(C)CCC1 (stereo not drawn) | inactive | –
OCC1OC(Oc2cc(O)cc(/C=C/c3ccc(OC4OC(CO)C(O)C(O)C4O)cc3O)c2)C(O)C(O)C1O (stereo not drawn) | inactive | –
CCCC(=O)Nc1cccc(NC(=O)c2ccccc2Br)c1 | inactive | –
COC(=O)C1=CO[C@@H](O[C@@H]2O[C@H](CO)[C@@H](O)[C@H](O)[C@H]2O)[C@H]2[C@@H]1[C@H](O)[C@H](O)[C@]2(C)O | inactive | –
C[C@@H]1[C@H]2[C@H](O[C@@H]3O[C@H](CO)[C@@H](O)[C@H](O)[C@H]3O)OC=C(C(=O)O)[C@H]2C[C@@H]1OC(=O)/C=C/c1ccc(O)cc1 | 31.6 µM (active) | –
Cc1c(O)cc2c(c1O)COC1(O)CCCOC21 (stereo not drawn) | inactive | –
Cc1ccccc1N1CCN(S(=O)(=O)C[C@]23CC[C@H](C[C@@H]2NC(=O)[C@@H](N)CCS(C)(=O)=O)C3(C)C)CC1 | inactive | –
Cc1c(Cc2ccc3ccccc3n2)c2cc(F)ccc2n1CC(=O)O | 35.5 µM (active) | –
Cc1ncc(Cl)cc1NCc1ccc(C(=O)NC(CC2CCCC2)C(=O)NC2CC2)s1 (stereo not drawn) | inactive | –
C/C=C(\C)C1C(C)=CC2CCC(OS(=O)(=O)O)C(C)C2C1/C=C/C=C/C(=O)O (stereo not drawn) | 8.91 µM (active) | –

SMILES | Potency | activity change, negative = inhibition
CC1(C)CC[C@]2(C(=O)O[C@@H]3O[C@H](CO[C@@H]4O[C@H](CO)[C@@H](O)[C@H](O)[C@H]4O)[C@@H](O)[C@H](O[C@@H]4O[C@H](CO)[C@@H](O)[C@H](O)[C@H]4O)[C@H]3O)CC[C@]3(C)C(=CCC4[C@@]5(C)CC[C@H](O[C@@H]6OC[C@@H](O)[C@H](O)[C@H]6O)[C@@](C)(C(=O)O)C5CC[C@]43C)[C@@H]2C1 (stereo partly drawn) | inactive | –
CCC[C@H](N[C@@H](C)C(=O)N1[C@H](C(=O)O)C[C@@H]2CCCC[C@@H]21)C(=O)O | inactive | –
C=C1CCC[C@]2(C)CC[C@@](O)(C(=C)C(=O)O)C[C@@H]12 | 11.2 µM (active) | –
CC(C)=CCc1cc(O[C@@H]2O[C@H](CO[C@@H]3OC[C@](O)(CO)[C@H]3O)[C@@H](O)[C@H](O)[C@H]2O)ccc1O | inactive | –
CC(C)(Oc1ccc(-c2nc3cc(Cl)ccc3s2)cc1)C(=O)O | 35.5 µM (active) | –
COc1ccc2c(c1)C=C1Cn3c-2c(C2CCCCC2)c2ccc(cc23)C(=O)NS(=O)(=O)N(C)CCOCCN(C)C1=O | 2.51 µM (active) | –
CC(=O)O[C@H]1C[C@@]2(C)[C@@H](CC[C@H]3[C@@]4(C)C=CC(=O)[C@@H](C)[C@@H]4[C@H](OC(C)=O)C(=O)[C@@]32C)/C1=C(\CCC=C(C)C)C(=O)O | inactive | –
C[C@@H]1O[C@@H](O[C@H]2[C@H](OC(=O)[C@]34CCC(C)(C)C[C@H]3C3=CCC5[C@@]6(C)C[C@@H](O)[C@@H](O[C@@H]7O[C@H](CO)[C@@H](O)[C@H](O)[C@H]7O)[C@@](C)(CO)C6[C@H](O)C[C@@]5(C)[C@]3(C)CC4)OC[C@H](O)[C@@H]2O)[C@H](O)[C@H](O[C@@H]2OC[C@](O)(CO)[C@H]2O)[C@H]1O[C@@H]1OC[C@@H](O)[C@H](O[C@H]2O[C@H](C)[C@@H](O)[C@H](O)[C@@H]2O)[C@H]1O (stereo partly drawn) | – | 9.3% [at 19.1 µM] (inactive)
COc1ccc(CC(NC(C)=O)C(=O)O)cc1 (stereo not drawn) | 31.6 µM (active) | –
C[C@@H]1O[C@@H](O[C@H]2[C@H](O[C@H]3[C@H](O[C@H]4CC[C@@]5(C)C(CC[C@]6(C)C5CC=C5[C@@H]7CC(C)(C)C[C@@H](O)[C@]7(C)CC[C@]56C)[C@@]4(C)CO)O[C@H](C(=O)O)[C@@H](O)[C@@H]3O)O[C@H](C(=O)O)[C@H](O)[C@@H]2O)[C@H](O)[C@H](O)[C@H]1O (stereo partly drawn) | inactive | –
COc1cc(C(=O)OC[C@@]2(O)CO[C@@H](O[C@H]3[C@H](Oc4ccc(O)cc4)O[C@H](CO)[C@@H](O)[C@@H]3O)[C@@H]2O)cc(OC)c1O | inactive | –
C=C(C(=O)O)C1CC(O)C2(C)CCCC(C)(O)C2C1 (stereo not drawn) | inactive | –
CC1CCCCCCCc2cc(O)cc(O)c2C(=O)O1 (stereo not drawn) | 39.8 µM (active) | –
CC1(C)CC[C@]2(C(=O)O)CC[C@]3(C)C(=CCC4[C@@]5(C)CC[C@H](O[C@H]6O[C@H](C(=O)O)[C@@H](O)[C@H](O[C@@H]7O[C@H](CO)[C@H](O)[C@H](O)[C@H]7O)[C@H]6O)C(C)(C)C5CC[C@]43C)[C@@H]2C1 (stereo partly drawn) | 8.91 µM (active) | –
COc1cc([C@@H](O[C@@H]2O[C@H](CO)[C@@H](O)[C@H](O)[C@H]2O)[C@@H]2CO[C@H](c3ccc(O)c(OC)c3)[C@H]2CO)ccc1O | inactive | –
CC(O)C(O)/C=C/C=C/C(=O)O[C@@H]1C=C(C(=O)O)[C@](O)(CO)[C@@]2(C)CCCC(C)(C)[C@H]12 (stereo partly drawn) | inactive | –
CC(C)C1CCC(C(=O)N[C@@H](Cc2ccccc2)C(=O)O)CC1 (stereo partly drawn) | 31.6 µM (active) | –
C=Cc1ccc(O[C@@H]2O[C@H](CO[C@@H]3O[C@@H](C)[C@H](O)[C@@H](O)[C@H]3O)[C@@H](O)[C@H](O)[C@H]2O)cc1 | inactive | –
COC(=O)C(CC1(OC(=O)C(C)C)c2ccccc2N2C(=O)C(C)(C)N(O)C21)n1cnc2ccccc2c1=O (stereo not drawn) | inactive | –
